Over roughly 39,000 sequences, “fluorescence intensity (a.u.)” has its median near 4,300; the highest 2% begin near 39,000. What follows is part of a selection rich in the highest values, with near analogues and random picks from the rest.
Molecular target: T1, OsSMF1 (Oryza sativa, UniProt Q6ZLB0 1-436)
T1 sequence: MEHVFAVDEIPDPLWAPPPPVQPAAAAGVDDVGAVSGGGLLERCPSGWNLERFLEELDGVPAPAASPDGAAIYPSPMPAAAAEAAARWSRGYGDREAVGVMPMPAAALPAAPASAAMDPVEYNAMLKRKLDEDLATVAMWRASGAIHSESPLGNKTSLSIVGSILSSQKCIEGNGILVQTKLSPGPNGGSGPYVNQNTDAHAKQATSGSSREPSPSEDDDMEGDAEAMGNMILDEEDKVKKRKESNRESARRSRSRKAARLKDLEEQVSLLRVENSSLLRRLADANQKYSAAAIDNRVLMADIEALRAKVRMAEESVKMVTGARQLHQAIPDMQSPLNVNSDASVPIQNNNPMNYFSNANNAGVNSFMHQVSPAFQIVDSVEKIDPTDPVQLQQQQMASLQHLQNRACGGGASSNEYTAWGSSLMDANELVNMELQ
Test: protein-binding microarray (RPBM); PBS, 2% BSA, 51.3 ng/ul salmon testes DNA, 50 uM zinc acetate, 200 nM TF, 25 C, 1 h; high values mean tight binding
Conditions: protein: recombinant; tags: N-terminal polyhistidine and DsRed monomer fusion (pET32a); chain copies: 2; label: CyDye5-dUTP incorporated in the synthesized complementary strand; 3' TTTTT single-stranded linker to array surface; dsDNA, one strand shown
Outline: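 The binding signal is fluorescence intensity per feature, in arbitrary units, read on an Axon 4000B scanner. Polyhistidine- and DsRed-tagged transcription factors (N-terminal fusions) from E. coli BL21-CodonPlus were purified on Ni–NTA and applied at 200 nM for 1 h at 25 °C to a double-stranded, BSA-blocked custom Agilent array in buffer with 50 µM zinc acetate.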

| Sequence | binding signal |
| --- | --- |
| TCGGATCGAATTGCCACGTAAGCGCCACGTCGATGCCACACGGAGTCACCTAGTGCAG | 33000 fluorescence intensity (a.u.) |
| AAGTAGCCCGGATCTCCCAGCTTCCCTCGAGCTGACCTCACGGAGTCACCTAGTGCAG | 3960 fluorescence intensity (a.u.) |
| TGGTGCTGGTCCTCAACATGCATGTGCTATGGCAAGATCCCGGAGTCACCTAGTGCAG | 42800 fluorescence intensity (a.u.) |
| TCTAACCCCGCCTGCAGATCCGCTCCATCGATTCCCTCCCCGGAGTCACCTAGTGCAG | 31700 fluorescence intensity (a.u.) |
| CTATGACGGGTCGAAAACGGAACCCGTCAAAGATGAGTTACGGAGTCACCTAGTGCAG | 18300 fluorescence intensity (a.u.) |
| GGCGGCGTTCGCGGCGGCGACGTGGGCGTACCTGACGGCGCGGAGTCACCTAGTGCAG | 3590 fluorescence intensity (a.u.) |
| TTTGGTTAGTGAATTTAGCTATCCTCTCCTTGACTTCCTACGGAGTCACCTAGTGCAG | 3660 fluorescence intensity (a.u.) |
| CGGAGGGATTCGATTTGGAAGGAATTGGATTCGGAGTTGACGGAGTCACCTAGTGCAG | 33200 fluorescence intensity (a.u.) |
| AGGTTGGTGATTCAGAGATGTCGAGACGTGTGTTCTTTTGCGGAGTCACCTAGTGCAG | 4270 fluorescence intensity (a.u.) |
| AGAATTTTGCAGACCGAGGCTTGGCCACCGAGGCGCAAGCCGGAGTCACCTAGTGCAG | 3790 fluorescence intensity (a.u.) |
| AGATCGACACGTTAGTCTACACACCTATGCGTGCCTATGCCGGAGTCACCTAGTGCAG | 3580 fluorescence intensity (a.u.) |
| GTAAAGCCTCGATATATCGATCGATTCCAGCTGTGGCACCCGGAGTCACCTAGTGCAG | 3620 fluorescence intensity (a.u.) |
| GAGATGTCTGAACAAACAGATGGACGTGTAATGTTGTGGACGGAGTCACCTAGTGCAG | 3400 fluorescence intensity (a.u.) |
| AATCCATAATTAGAGAATGTTTACTGTAGCATCACATAGGCGGAGTCACCTAGTGCAG | 3290 fluorescence intensity (a.u.) |
| ATTCTTGCTACCTATAATTGCAACATGACAGAGTGTTAAGCGGAGTCACCTAGTGCAG | 3480 fluorescence intensity (a.u.) |
| GCGAAGCAACATGCTGCTGCTCAAGAGGAGGAAGATGGTGCGGAGTCACCTAGTGCAG | 3350 fluorescence intensity (a.u.) |
| CCCATTGCTGTCTCTACCATGTGTCATCTTCCAATAAGCACGGAGTCACCTAGTGCAG | 4950 fluorescence intensity (a.u.) |
| AGTAGGGAAAGTTACAACGCAGCCTAACGTGGGATAGCGGCGGAGTCACCTAGTGCAG | 3980 fluorescence intensity (a.u.) |
| CACCCGTGCGTAATCATGACGCCGGGGTGACGTCACCATCCGGAGTCACCTAGTGCAG | 30200 fluorescence intensity (a.u.) |
| TCGATTGGGGATTGGGGATTGGGGATCAGGAGGGATGGGGCGGAGTCACCTAGTGCAG | 4350 fluorescence intensity (a.u.) |
| GTTGCAGAGCAGCTCGCGCCGCGCGCGTACACTCGCTTTGCGGAGTCACCTAGTGCAG | 6780 fluorescence intensity (a.u.) |

| Sequence | binding signal |
| --- | --- |
| CAAGGGAGGAGGGAGAAAGAAAAGGATGGGAGATTTGCTCCGGAGTCACCTAGTGCAG | 3290 fluorescence intensity (a.u.) |
| GCCCGCCCGTCCCGTCCGACGTCCGCGTCACGCACGCGCGCGGAGTCACCTAGTGCAG | 7940 fluorescence intensity (a.u.) |
| GATATAATTGCCACGTAAGCGCCACGTCAATGCCACGTGCCGGAGTCACCTAGTGCAG | 52100 fluorescence intensity (a.u.) |
| CTCCTAGCAGCAACAGGGCCACGTTTGCTCTGCGAACAGGCGGAGTCACCTAGTGCAG | 4590 fluorescence intensity (a.u.) |
| AGCTTCGGAGGCTGTACACGTAATGTGGTCGCTTGTTTGTCGGAGTCACCTAGTGCAG | 9220 fluorescence intensity (a.u.) |
| ACCAGTGCGCCACTGCCAGCGCAGCACCCGCCCGGTTTAACGGAGTCACCTAGTGCAG | 3240 fluorescence intensity (a.u.) |
| TGGTCACTGCAGCAGGTTCAGGACAAAGCAACCTGTTTCTCGGAGTCACCTAGTGCAG | 3600 fluorescence intensity (a.u.) |
| CTAGAGGAAGTGGGGAAGCCGACGACCCCACGTCTCGCCACGGAGTCACCTAGTGCAG | 3940 fluorescence intensity (a.u.) |
| TTAGCTGGGATGAATTGGGAATGGCTGATGATTCATTGCTCGGAGTCACCTAGTGCAG | 3790 fluorescence intensity (a.u.) |
| GAGTCCGGCGTGATGCCGTGATGACGCCGCAACGCGGCATCGGAGTCACCTAGTGCAG | 9060 fluorescence intensity (a.u.) |
| CAAGATGGGTCGGGTTGGGTGGGGTTACTCGCACTAGCACCGGAGTCACCTAGTGCAG | 3160 fluorescence intensity (a.u.) |
| GAATTGCCACGTAGGCGCCACGTCATATGAAGACCGAGTCCGGAGTCACCTAGTGCAG | 45500 fluorescence intensity (a.u.) |
| AAAGCCAAACAAGTGTCCAAACGGCTAGGAGTCAACCTCGCGGAGTCACCTAGTGCAG | 41200 fluorescence intensity (a.u.) |
| AGCGTCACCTCAATGCCACGTGTGATAAAGACCTAGTTAACGGAGTCACCTAGTGCAG | 17200 fluorescence intensity (a.u.) |
| TCTGGACCACATAAACGAGAGAGAGAGAGAAGTCCAAGCCCGGAGTCACCTAGTGCAG | 47900 fluorescence intensity (a.u.) |
| GATCGACGGCGACGCCCCTGGAAGGAGCGGAATAGACCACCGGAGTCACCTAGTGCAG | 46700 fluorescence intensity (a.u.) |
| AGTAGTAGGGCGCGACACGCGTGTACGTTGCGATAGATGTCGGAGTCACCTAGTGCAG | 3330 fluorescence intensity (a.u.) |
| GTGGCATTGACGTGGCGCTTACGTGTCAATTCTACTCCGGCGGAGTCACCTAGTGCAG | 44200 fluorescence intensity (a.u.) |
| AAATCCTTGTCTTCCCACGCTGACGCTGCTGTGTCCAGGTCGGAGTCACCTAGTGCAG | 4530 fluorescence intensity (a.u.) |
| ATCCCCGGTCATCTCGCCTCGTCTCGTCCCGTCCCTGCGCCGGAGTCACCTAGTGCAG | 3460 fluorescence intensity (a.u.) |
| TTACTGGTGATATTTATTTTGACAAGTGCTTTTATTTGTACGGAGTCACCTAGTGCAG | 3930 fluorescence intensity (a.u.) |

— article PMC7819943, “Rice protein-binding microarrays: a tool to detect cis-acting elements near promoter regions in rice”
